Out of some 5,500 compounds screened, about 2,000 (36%) were called active. Not shown: some 18% with an inconclusive outcome. Cut-off read from the data, not from the text of the source: active = normalized growth mostly below about 0.91 (no sharp cut-off); inconclusive = no clear call, values can overlap the other calls; inactive = mostly above about 0.92. This is one part of the list.
Assay: chemical genetic growth profiling, strain panel (AID 1159580);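 note: tested at 20 µM; growth read once vehicle control cultures reached saturation at 30 °C; 1 = growth at the plate median or of vehicle wells; lower values mean less growth of the strain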
Settings: S. cerevisiae deletion strains, growth OD
[1] = locus YAL013W, strain DEP1, stronger effect = lower value
[2] = locus YDL101C, strain DUN1, stronger effect = lower value
[3] = locus YGR078C, strain PAC10, stronger effect = lower value
[4] = locus YHR030C, strain SLT2, stronger effect = lower value
[5] = locus YJR075W, strain HOC1, stronger effect = lower value
[6] = locus YNL128W, strain TEP1, stronger effect = lower value
[7] = locus YNL153C, strain GIM3, stronger effect = lower value
[8] = locus YNL322C, strain KRE1, stronger effect = lower value
[9] = locus YPL241C, strain CIN2, stronger effect = lower value
[10] = locus YAL040C, strain CLN3, stronger effect = lower value
[11] = locus YCL061C, strain MRC1 (second series), stronger effect = lower value
[12] = locus YDR363W, strain ESC2, stronger effect = lower value
[13] = locus YER002W, strain NOP16, stronger effect = lower value
[14] = locus YHR079C, strain IRE1, stronger effect = lower value
[15] = locus YJL095W, strain BCK1, stronger effect = lower value
[16] = locus YJR066W, strain TOR1, stronger effect = lower value
[17] = locus YLR113W, strain HOG1, stronger effect = lower value
[18] = locus YNL175C, strain NOP13, stronger effect = lower value
[19] = locus YNL183C, strain NPR1, stronger effect = lower value
[20] = locus YNL197C, strain WHI3, stronger effect = lower value
[21] = locus YNL224C, strain SQS1, stronger effect = lower value
[22] = locus YOR083W, strain WHI5 (second series), stronger effect = lower value
[23] = locus YOR231W, strain MKK1, stronger effect = lower value
[24] = locus YPL256C, strain CLN2, stronger effect = lower value

Measured: normalized growth

Cc1cccc(C)c1N=C1SCCS1
inactive: [1] 1 | locus YBR229C, strain ROT2, stronger effect = lower value 0.99 | locus YCL061C, strain MRC1, stronger effect = lower value 0.982 | [2] 0.986 | locus YDL134C, strain PPH21, stronger effect = lower value 1.02 | locus YDR150W, strain NUM1, stronger effect = lower value 0.902 | locus YEL061C, strain CIN8, stronger effect = lower value 1.01 | [3] 0.99 | locus YGR229C, strain SMI1, stronger effect = lower value 0.997 | [4] 0.929 | locus YHR087W, strain rtc3, stronger effect = lower value 0.988 | locus YJR043C, strain POL32, stronger effect = lower value 0.995 | [5] 0.996 | locus YKL190W, strain CNB1, stronger effect = lower value 1 | locus YLR039C, strain RIC1, stronger effect = lower value 0.941 | locus YLR058C, strain SHM2 (second series), stronger effect = lower value 0.996 | locus YLR085C, strain ARP6, stronger effect = lower value 0.99 | locus YLR262C, strain YPT6, stronger effect = lower value 0.978 | locus YML094W, strain GIM5, stronger effect = lower value 0.978 | locus YMR219W, strain ESC1, stronger effect = lower value 0.996 | locus YMR263W, strain SAP30, stronger effect = lower value 0.934 | locus YMR307W, strain GAS1, stronger effect = lower value 0.93 | [6] 1 | [7] 0.966 | locus YNL298W, strain CLA4 (second series), stronger effect = lower value 0.99 | [8] 0.988 | locus YNR030W, strain Alg12, stronger effect = lower value 1 | locus YPL055C, strain LGE1, stronger effect = lower value 0.906 | [9] 0.865 | locus YPR135W, strain CTF4, stronger effect = lower value 0.887

CN(C)CCC(c1ccc(Cl)cc1)c1ccccn1 (stereo not given)
inactive: [10] 0.987 | [11] 0.999 | [12] 0.993 | [13] 0.987 | [3] 1.01 | [4] 0.962 | [14] 0.97 | [15] 0.999 | [16] 0.927 | [5] 0.991 | [17] 1.01 | [7] 0.998 | [18] 1 | [19] 0.941 | [20] 1.03 | [21] 1.01 | [8] 0.992 | [22] 1.01 | [23] 0.971 | [9] 0.998 | [24] 0.94

Cc1cccc(C)c1OCC(N)C(C)C (stereo not given)
inactive: [1] 1.01 | [10] 0.995 | [11] 1 | [12] 0.999 | [13] 0.998 | [5] 1.01 | [6] 0.988 | [7] 1.02 | [18] 1.02 | [20] 1 | [21] 0.998 | [22] 1

N#CSCC(=O)c1ccccc1
active: locus YAR019C, strain CDC15, stronger effect = lower value 0.0948 | locus YBL105C, strain PKC1, stronger effect = lower value 0.0869 | locus YBR135W, strain CKS1, stronger effect = lower value 0.0998 | locus YBR136W, strain MEC1, stronger effect = lower value 0.0968 | locus YBR160W, strain CDC28, stronger effect = lower value 0.101 | locus YDL017W, strain CDC7, stronger effect = lower value 0.092 | locus YDL028C, strain MPS1, stronger effect = lower value 0.108 | [2] 0.159 | locus YDL108W, strain KIN28, stronger effect = lower value 0.107 | locus YDL214C, strain PRR2, stronger effect = lower value 0.125 | locus YDR052C, strain DBF4, stronger effect = lower value 0.273 | locus YDR477W, strain SNF1, stronger effect = lower value 0.107 | locus YER123W, strain YCK3, stronger effect = lower value 0.121 | locus YER133W, strain GLC7, stronger effect = lower value 0.12 | locus YFL009W, strain cdc4, stronger effect = lower value 0.104 | locus YFL029C, strain CAK1, stronger effect = lower value 0.0973 | locus YFR003C, strain YPI1, stronger effect = lower value 0.0991 | locus YFR019W, strain FAB1, stronger effect = lower value 0.0919 | locus YGR040W, strain KSS1, stronger effect = lower value 0.119 | locus YGR052W, strain FMP48, stronger effect = lower value 0.127 | locus YGR092W, strain DBF2, stronger effect = lower value 0.0982 | [4] 0.111 | [14] 0.107 | locus YHR082C, strain KSP1, stronger effect = lower value 0.145 | locus YHR205W, strain SCH9, stronger effect = lower value 0.00392 | locus YIL147C, strain SLN1, stronger effect = lower value 0.0993 | [15] 0.101 | locus YJL128C, strain PBS2, stronger effect = lower value 0.499 | locus YJL157C, strain FAR1, stronger effect = lower value 0.0986 | locus YJR016C, strain ILV3, stronger effect = lower value 0.0975 | locus YJR066W, strain TOR1 (second series), stronger effect = lower value 0.101 | [16] 0.122 | locus YKL048C, strain ELM1, stronger effect = lower value 0.154 | locus YKL067W, strain YNK1, stronger effect = lower value 0.119 | locus YKL101W, strain HSL1, stronger effect = lower value 0.115 | locus YKL193C, strain SDS22, stronger effect = lower value 0.105 | locus YKL203C, strain TOR2, stronger effect = lower value 0.112 | [17] 0.147 | locus YLR133W, strain CKI1, stronger effect = lower value 0.0895 | locus YLR403W, strain SFP1, stronger effect = lower value 0.0174 | locus YML070W, strain DAK1, stronger effect = lower value 0.126 | locus YMR001C, strain CDC5, stronger effect = lower value 0.0981 | locus YMR205C, strain PFK2 (second series), stronger effect = lower value 0.095 | locus YMR277W, strain FCP1, stronger effect = lower value 0.0965 | locus YNL006W, strain LST8, stronger effect = lower value 0.0939 | locus YNL020C, strain ARK1, stronger effect = lower value 0.0915 | locus YNL161W, strain CBK1, stronger effect = lower value 0.0943 | [19] 0.13 | locus YNL207W, strain RIO2, stronger effect = lower value 0.121 | locus YNL222W, strain SSU72, stronger effect = lower value 0.0984 | locus YNL307C, strain MCK1 (second series), stronger effect = lower value 0.0995 | locus YOL078W, strain AVO1, stronger effect = lower value 0.107 | locus YOL136C, strain PFK27, stronger effect = lower value 0.14 | locus YOR061W, strain CKA2, stronger effect = lower value 0.158 | locus YOR119C, strain RIO1, stronger effect = lower value 0.132 | [23] 0.118 | locus YOR329C, strain SCD5, stronger effect = lower value 0.0919 | locus YPL031C, strain PHO85, stronger effect = lower value 0.107 | locus YPL153C, strain RAD53, stronger effect = lower value 0.117 | locus YPL204W, strain HRR25, stronger effect = lower value 0.109 | locus YPL209C, strain IPL1, stronger effect = lower value 0.0967 | [24] 0.135 | locus YPR025C, strain CCL1, stronger effect = lower value 0.0952 | locus YPR106W, strain ISR1, stronger effect = lower value 0.469 | locus YPR111W, strain DBF20, stronger effect = lower value 0.505 | strain NNK1, stronger effect = lower value 0.0857 | strain TSCII, stronger effect = lower value 0.0982
